Values joined by “and” are separate entries in the source; they are usually repeats but may differ in a detail not shown here. Equal entries are not always repeated. Screen size: about 5,500 compounds; about 2,000 (36%) were called active. Inconclusive results (about 18%) are left out. Cut-off read from the data, not from the text of the source: active = normalized growth mostly below about 0.91 (no sharp cut-off); inconclusive = no clear call, values can overlap the other calls; inactive = mostly above about 0.92. The list shows a part of the results.
Experiment: chemical genetic growth profiling, strain panel (AID 1159580);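 note: tested at 20 µM; growth read once vehicle control cultures reached saturation at 30 °C; 1 = growth at the plate median or of vehicle wells; lower values mean less growth of the strain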
Settings: S. cerevisiae deletion strains, growth OD

Measured: normalized growth

CC1OC1P(=O)(O)O (stereo not given)
inactive: locus YAL021C, strain ccr4, active compounds read low 1 | locus YAL026C, strain drs2, active compounds read low 1.02 | locus YAL030W, strain snc1, active compounds read low 0.998 | locus YAL040C, strain CLN3, active compounds read low 0.959 | locus YBL061C, strain skt5, active compounds read low 0.996 | locus YBR009C, strain hhf1, active compounds read low 0.978 | locus YBR021W, strain FUR4, active compounds read low 0.973 | locus YBR023C, strain chs3, active compounds read low 0.988 | locus YBR171W, strain sec66, active compounds read low 1 | locus YBR229C, strain ROT2, active compounds read low 0.994 | locus YBR231C, strain swc5, active compounds read low 0.992 | locus YBR279W, strain paf1, active compounds read low 0.991 | locus YCL011C, strain gbp2, active compounds read low 1.03 | locus YCL016C, strain dcc1, active compounds read low 0.984 | locus YCL029C, strain bik1, active compounds read low 0.993 | locus YCL061C, strain MRC1 (second series), active compounds read low 1.01 | locus YCL069W, strain vba3, active compounds read low 1 | locus YCR088W, strain abp1, active compounds read low 1 | locus YDL005C, strain med2, active compounds read low 0.977 | locus YDL035C, strain GPR1, active compounds read low 0.991 | locus YDL040C, strain nat1, active compounds read low 0.991 | locus YDL074C, strain BRE1, active compounds read low 1.04 | locus YDL101C, strain DUN1, active compounds read low 0.992 | locus YDL134C, strain PPH21, active compounds read low 0.977 | locus YDL185W, strain tfp1, active compounds read low 0.979 | locus YDL192W, strain arf1, active compounds read low 0.991 | locus YDR001C, strain nth1, active compounds read low 1 | locus YDR069C, strain doa4, active compounds read low 0.986 | locus YDR101C, strain arx1, active compounds read low 1 | locus YDR137W, strain rgp1, active compounds read low 1.01 | locus YDR150W, strain NUM1, active compounds read low 0.994 and 1 | locus YDR159W, strain sac3, active compounds read low 0.934 | locus YDR162C, strain NBP2, active compounds read low 0.987 | locus YDR195W, strain ref2 0.983 | locus YDR297W, strain sur2, active compounds read low 1.01 | locus YDR318W, strain mcm21, active compounds read low 0.984 | locus YDR334W, strain swr1, active compounds read low 1 | locus YDR335W, strain msn5, active compounds read low 0.996 | locus YDR363W, strain ESC2, active compounds read low 0.974 | locus YDR388W, active compounds read low 0.988 | locus YDR392W, strain spt3, active compounds read low 0.892 | locus YDR502C, strain sam2, active compounds read low 0.983 | locus YEL003W, strain gim4, active compounds read low 1 | locus YEL037C, strain rad23, active compounds read low 1 | locus YEL061C, strain CIN8 (second series), active compounds read low 1 | locus YEL061C, strain CIN8, active compounds read low 1 | locus YER002W, strain NOP16, active compounds read low 0.978 | locus YER015W, strain faa2, active compounds read low 0.981 | locus YER016W, strain bim1, active compounds read low 0.974 | locus YER110C, active compounds read low 0.987 | locus YER111C, strain swi4, active compounds read low 1 | locus YER155C, strain BEM2 (second series), active compounds read low 0.965 | locus YER155C, strain BEM2, active compounds read low 0.994 | locus YER167W, strain BCK2, active compounds read low 0.973 | locus YFR010W, strain ubp6, active compounds read low 1 | locus YGL078C, strain dbp3, active compounds read low 0.988 | locus YGL086W, strain mad1, active compounds read low 1 | locus YGL167C, strain pmr1, active compounds read low 0.997 | locus YGL173C, strain kem1, active compounds read low 0.99 | locus YGL227W, strain vid30, active compounds read low 1 | locus YGL240W, strain doc1, active compounds read low 0.968 | locus YGL248W, strain PDE1, active compounds read low 1.01 | locus YGL253W, strain hxk2, active compounds read low 1.03 | locus YGR078C, strain PAC10, active compounds read low 1.02 | locus YGR135W, strain pre9, active compounds read low 0.966 | locus YGR252W, strain gcn5, active compounds read low 0.982 | locus YHR013C, strain ard1, active compounds read low 0.987 | locus YHR027C, strain rpn1, active compounds read low 0.993 | locus YHR030C, strain SLT2, active compounds read low 0.994 | locus YHR079C, strain IRE1 (second series), active compounds read low 0.989 | locus YHR094C, strain hxt1, active compounds read low 0.987 | locus YHR129C, strain ARP1, active compounds read low 0.987 | locus YHR142W, strain chs7, active compounds read low 1.01 | locus YHR200W, strain rpn10, active compounds read low 0.989 | locus YIL066C, strain RNR3, active compounds read low 1 | locus YIL073C, strain SPO22, active compounds read low 0.944 | locus YIL125W, strain kgd1, active compounds read low 0.992 | locus YIR030C, strain dcg1, active compounds read low 0.985 | locus YJL092W, strain hpr5, active compounds read low 1 | locus YJL095W, strain BCK1 (second series), active compounds read low 0.998 | locus YJL095W, strain BCK1, active compounds read low 1.01 | locus YJL115W, strain asf1, active compounds read low 1 | locus YJL129C, strain trk1, active compounds read low 1.01 | locus YJL134W, strain LCB3, active compounds read low 0.989 | locus YJL154C, strain vps35, active compounds read low 0.996 | locus YJL164C, strain tpk1, active compounds read low 0.986 | locus YJL166W, strain qcr8, active compounds read low 0.986 | locus YJL168C, strain set2, active compounds read low 0.989 | locus YJL187C, strain SWE1 (second series), active compounds read low 1.02 | locus YJR043C, strain POL32, active compounds read low 1.01

From PubChem BioAssay AID1159580 (chemical genetic matrix, 2015)
